PubChem BioAssay (EPA / NIEHS)
Values joined by “and” are separate entries in the source; they are usually repeats but may differ in a detail not shown here. Equal entries are not always repeated. Some compounds were tested as several samples or in several runs, with calls that do not always agree. Active and inactive are the calls of the source. Rule for the calls: active = hit-call score of the fitted dose curve at least 0.9, where 1 is the maximum; inactive = score below 0.9.

Experiments:
[1] = BSK_CASM3C_SRB: Viability Assessment in the BioMAP Diversity Plus: CASM3C Assay (AID 2283050); details: primary human coronary artery smooth muscle cells;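 note: total protein by SRB staining as cytotoxicity measure in parallel cultures; cells exposed to compound for 24 h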
[2] = read-out: Thrombomodulin, THBD (gene 7056); assay: BSK_CASM3C_Thrombomodulin: BioMAP Diversity Plus: CASM3C Assay for Thrombomodulin Biomarker Activity (AID 2283051); details: primary human coronary artery smooth muscle cells; actives raise or lower the signal;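 note: thrombomodulin protein level measured by ELISA 24 h after dosing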
[3] = read-out: Tissue Factor, F3 (gene 2152); assay: BSK_CASM3C_TissueFactor: BioMAP Diversity Plus: CASM3C Assay for Tissue Factor Biomarker Activity (AID 2283052); details: primary human coronary artery smooth muscle cells; actives raise or lower the signal;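 note: cell surface tissue factor protein level read by ELISA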
[4] = read-out: Interferon-gamma inducible Protein 10 (IP10), CXCL10 (gene 3627); assay: BSK_hDFCGF_IP10: BioMAP Diversity Plus: hDFCGF Assay for Interferon-gamma inducible Protein 10 (IP10) Biomarker Activity (AID 2283053); details: primary human foreskin fibroblasts; actives raise or lower the signal
Method in brief: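 Cells: human dermal foreskin fibroblasts. Exposure: 24 h post-dosing. Detection: IP-10 ELISA, with values expressed against DMSO controls and fitted in both directions.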

[5] = read-out: Urokinase-type plasminogen activator receptor (uPAR), PLAUR (gene 5329); assay: BSK_CASM3C_uPAR: BioMAP Diversity Plus: CASM3C Assay for Urokinase-type plasminogen activator receptor (uPAR) Biomarker Activity (AID 2283054); details: primary human coronary artery smooth muscle cells; actives raise or lower the signal;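 note: cell-surface uPAR protein level quantified by ELISA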
[6] = read-out: Vascular cell adhesion molecule 1 (VCAM1), VCAM1 (gene 7412); assay: BSK_CASM3C_VCAM1: BioMAP Diversity Plus: CASM3C Assay for Vascular cell adhesion molecule 1 (VCAM1) Biomarker Activity (AID 2283055); details: primary human coronary artery smooth muscle cells; actives raise or lower the signal;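 note: VCAM-1 protein level quantified by ELISA on the cells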
[7] = read-out: Collagen III, COL3A1 (gene 1281); assay: BSK_hDFCGF_CollagenIII: BioMAP Diversity Plus: hDFCGF Assay for Collagen III Biomarker Activity (AID 2283056); details: primary human foreskin fibroblasts; actives raise or lower the signal
Method in brief: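 ELISA readout of Collagen III in human dermal (foreskin) fibroblasts, taken 24 h post-treatment. Gain or loss relative to DMSO vehicle fitted in both directions.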

[8] = read-out: Epidermal growth factor receptor (EGFR), EGFR (gene 1956); assay: BSK_hDFCGF_EGFR: BioMAP Diversity Plus: hDFCGF Assay for Epidermal growth factor receptor (EGFR) Biomarker Activity (AID 2283057); details: primary human foreskin fibroblasts; actives raise or lower the signal
Method in brief: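 Dosing human primary skin fibroblasts, then measuring surface EGFR by ELISA at 24 h, gives the endpoint; gains and losses relative to DMSO were fitted in both directions.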

[9] = read-out: Interleukin-8 (IL8), CXCL8 (gene 3576); assay: BSK_hDFCGF_IL8: BioMAP Diversity Plus: hDFCGF Assay for Interleukin-8 (IL8) Biomarker Activity (AID 2283058); details: primary human foreskin fibroblasts; actives raise or lower the signal
Method in brief: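 IL-8 levels read by ELISA at 24 hours after dosing human skin fibroblast cultures. Parallel SRB staining assessed overt cytotoxicity, and gain or loss of signal was fitted against DMSO control.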

[10] = BSK_hDFCGF_Proliferation: Cell Proliferation Assessment in the BioMAP Diversity Plus: hDFCGF Assay (AID 2283059); details: primary human foreskin fibroblasts;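 note: curves fitted for both rise and fall of signal versus DMSO baseline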
Method in brief: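 Steps: dose primary human dermal fibroblasts (foreskin); […] fix in 10% TCA; stain with 0.1% SRB; read 560 nm; fit gain or loss of signal against DMSO.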

Compound	outcome [1]	outcome [2]	outcome [3]	outcome [4]	outcome [5]	outcome [6]	outcome [7]	outcome [8]	outcome [9]	outcome [10]	AC50 [4]	AC50 [6]	AC50 [8]	AC50 [10]	AC50 [7]	AC50 [3]	AC50 [1]	AC50 [5]	AC50 [9]	AC50 [2]
O=C(CC(=O)C(F)(F)C(F)(F)F)C(F)(F)F	inactive	inactive	inactive	inactive	inactive	inactive	inactive	inactive	inactive	inactive	–	–	–	–	–	–	–	–	–	–
FC(F)(F)C(F)(F)C(F)(F)C(F)(F)C(F)(F)C(F)(F)CCS	inactive	inactive	inactive	inactive	inactive	inactive	inactive	inactive	inactive	inactive	–	–	–	–	–	–	–	–	–	–
CC(C)(C)C(=O)CC(=O)C(F)(F)C(F)(F)C(F)(F)F	inactive	inactive	inactive	inactive	inactive	inactive	inactive	inactive	inactive	inactive	–	–	–	–	–	–	–	–	–	–
O=C(Cl)C(F)(F)C(F)(F)C(F)(F)C(F)(F)C(F)(F)C(F)(F)C(F)(F)C(F)(F)F	inactive	inactive	inactive	–	inactive	inactive	inactive	inactive	inactive	–	24.8 µM (active) and 36.7 µM (active) and 32.9 µM (active)	30 µM (active)	6.36 µM (active) and 13.7 µM (active)	49.7 µM (active) and 49.4 µM (active) and 49.5 µM (active)	–	–	–	–	–	–
CCCCNc1ccccc1	inactive	inactive	inactive	inactive	inactive	inactive	inactive	inactive	inactive	inactive	–	–	–	–	–	–	–	–	–	–
OCC(F)(F)C(F)(F)C(F)(F)C(F)(F)C(F)(F)C(F)(F)F	inactive	inactive	inactive	–	inactive	inactive	–	inactive	inactive	–	55.1 µM (active) and 41.2 µM (active)	–	–	56.1 µM (active) and 54.4 µM (active)	30 µM (active) and 49.7 µM (active)	–	–	–	–	–
CS(C)(=O)=O	inactive	inactive	inactive	inactive	inactive	inactive	inactive	inactive	inactive	inactive	–	–	–	–	–	–	–	–	–	–
O=S(=O)(OCC(F)F)C(F)(F)F	inactive	inactive	inactive	inactive	inactive	inactive	inactive	inactive	inactive	inactive	–	–	–	–	–	–	–	–	–	–
CCc1ccc(C(c2ccc(CC)cc2)C(Cl)Cl)cc1	inactive	inactive	–	–	inactive	inactive	–	inactive	inactive	–	26.2 µM (active)	–	–	4.45 µM (active)	20 µM (active)	5.97 µM (active)	–	–	–	–
NC(=O)C(F)(F)C(F)(F)C(F)(F)C(F)(F)F	inactive	inactive	inactive	inactive	inactive	inactive	inactive	inactive	inactive	inactive	–	–	–	–	–	–	–	–	–	–
COC(=O)CCC(F)(F)C(F)(F)C(F)(F)C(F)(F)F	inactive	inactive	inactive	inactive	inactive	inactive	inactive	inactive	inactive	inactive	–	–	–	–	–	–	–	–	–	–
CCCCCCC(C)OC(=O)CCCCC(=O)OC(C)CCCCCC (centres undefined)	inactive	inactive	inactive	inactive	inactive	inactive	inactive	inactive	inactive	inactive	–	–	–	–	–	–	–	–	–	–
FC1CC(F)(F)C(F)(F)C1(F)F (centres undefined)	inactive	inactive	inactive	inactive	inactive	inactive	inactive	inactive	inactive	inactive	–	–	–	–	–	–	–	–	–	–
CCCCCCCCC(F)(F)C(F)(F)C(F)(F)C(F)(F)C(F)(F)C(F)(F)F	inactive	inactive	inactive	inactive	inactive	inactive	inactive	inactive	inactive	inactive	–	–	–	–	–	–	–	–	–	–
OCC(F)(F)C(F)(F)C(F)(F)F	inactive	inactive	inactive	inactive	inactive	inactive	inactive	inactive	inactive	inactive	–	–	–	–	–	–	–	–	–	–
CCCCCCCCCCCCCCCC[N+](C)(C)Cc1ccccc1	–	inactive	–	–	–	–	–	inactive	–	–	2.56 µM (active)	4.2 µM (active)	–	0.59 µM (active)	0.666 µM (active)	7.36 µM (active)	5.23 µM (active)	7.8 µM (active)	3.86 µM (active)	–
CC(=O)Nc1ccc(N=Nc2cc(C)ccc2O)cc1	inactive	inactive	inactive	–	inactive	–	inactive	inactive	inactive	–	34.1 µM (active)	9.54 µM (active)	–	20 µM (active)	–	–	–	–	–	–
C=CC(F)(F)C(F)(F)C(F)(F)C(F)(F)C(F)(F)C(F)(F)C(F)(F)C(F)(F)C=C	inactive	inactive	inactive	inactive	inactive	inactive	inactive	inactive	inactive	inactive	–	–	–	–	–	–	–	–	–	–
O=C(O)C(F)(OC(F)(F)C(F)(OC(F)(F)C(F)(OC(F)(F)C(F)(F)C(F)(F)F)C(F)(F)F)C(F)(F)F)C(F)(F)F (centres undefined)	inactive	inactive	inactive	inactive	inactive	inactive	inactive	inactive	inactive	inactive	–	–	–	–	–	–	–	–	–	–
O=C(O)C(F)(F)C(F)(F)F	inactive	inactive	inactive	inactive	inactive	inactive	inactive	inactive	inactive	inactive	–	–	–	–	–	–	–	–	–	–
FC(F)(F)C(F)(F)C(F)(F)C(F)(F)C(F)(F)C(F)(F)C(F)(F)Br	inactive	inactive	inactive	inactive	inactive	inactive	inactive	inactive	inactive	inactive	–	–	–	–	–	–	–	–	–	–
CCN(CC)c1ccc2c(C)cc(=O)oc2c1	inactive	inactive	inactive	inactive	inactive	inactive	inactive	inactive	inactive	–	–	–	–	24 µM (active)	–	–	–	–	–	–

Compound	outcome [1]	outcome [2]	outcome [3]	outcome [4]	outcome [5]	outcome [6]	outcome [7]	outcome [8]	outcome [9]	outcome [10]	AC50 [4]	AC50 [6]	AC50 [8]	AC50 [10]	AC50 [7]	AC50 [3]	AC50 [1]	AC50 [5]	AC50 [9]	AC50 [2]
O[Si](c1ccccc1)(c1ccccc1)c1ccccc1	inactive	inactive	inactive	inactive	inactive	inactive	–	inactive	inactive	–	–	–	–	20 µM (active)	7.56 µM (active)	–	–	–	–	–
CCCCCCCOC(=O)c1ccccc1C(=O)OCCCCCCC	inactive	inactive	inactive	inactive	inactive	inactive	inactive	inactive	inactive	inactive	–	–	–	–	–	–	–	–	–	–
FC(F)(F)C(F)(F)C(F)(F)CI	inactive	inactive	inactive	inactive	inactive	inactive	inactive	inactive	inactive	inactive	–	–	–	–	–	–	–	–	–	–
Oc1ccc(Nc2ccccc2)cc1	inactive	–	–	inactive	inactive	inactive	inactive	inactive	inactive	–	–	–	–	26.5 µM (active)	–	11 µM (active)	–	–	–	5.45 µM (active)
FC(F)(F)C(F)(F)C(F)(F)C(F)(F)C(F)(F)C(F)(F)C(F)(F)C(F)(F)F	inactive	inactive	inactive	inactive	inactive	inactive	inactive	inactive	inactive	inactive	–	–	–	–	–	–	–	–	–	–
O=C(O)C(F)(OC(F)(F)C(F)(OC(F)(F)C(F)(F)C(F)(F)F)C(F)(F)F)C(F)(F)F (centres undefined)	inactive	inactive	inactive	inactive	inactive	inactive	inactive	inactive	inactive	inactive	–	–	–	–	–	–	–	–	–	–
CC(CCl)OP(=O)(OC(C)CCl)OC(C)CCl (centres undefined)	inactive	inactive	inactive	inactive	inactive	inactive	inactive	inactive	inactive	inactive	–	–	–	–	–	–	–	–	–	–
CCCCCCOC(=O)c1ccccc1O	inactive	inactive	inactive	–	inactive	inactive	–	inactive	–	–	38.1 µM (active) and 40.6 µM (active)	–	–	15.1 µM (active) and 14.2 µM (active)	24.5 µM (active) and 16.9 µM (active)	–	–	–	36.9 µM (active) and 42.9 µM (active)	–
C=C(C)C(=O)OCC(F)(F)C(F)(F)C(F)(F)F	inactive	inactive	inactive	inactive	inactive	inactive	inactive	inactive	inactive	inactive	–	–	–	–	–	–	–	–	–	–
FC(F)(F)C(F)(F)C(F)(F)C(F)(F)C(F)(F)C(F)(F)C(F)(F)I	inactive	inactive	inactive	inactive	inactive	inactive	inactive	inactive	inactive	inactive	–	–	–	2.64 µM (active)	–	–	–	–	–	–
OCC(F)(F)C(F)(F)C(F)(F)C(F)(F)C(F)(F)C(F)F	inactive	inactive	inactive	inactive	inactive	inactive	inactive	inactive	inactive	inactive	–	–	–	–	–	–	–	–	–	–
CCc1c(Br)c(Br)c(Br)c(Br)c1Br	inactive	inactive	–	inactive	inactive	inactive	inactive	inactive	inactive	inactive	–	–	–	–	–	4.48 µM (active)	–	–	–	–
Nc1ccc([N+](=O)[O-])cc1O	inactive	–	inactive	inactive	inactive	inactive	inactive	inactive	inactive	–	–	–	–	11.1 µM (active)	–	–	–	–	–	20 µM (active)
O=C(O)C(F)(F)C(F)(F)C(F)F	inactive	inactive	inactive	inactive	inactive	inactive	inactive	inactive	inactive	inactive	–	–	–	–	–	–	–	–	–	–
O=S(=O)(O)C(F)(F)C(F)(F)C(F)(F)C(F)(F)C(F)(F)C(F)(F)C(F)(F)F	inactive	inactive	inactive	inactive	inactive	inactive	inactive	inactive	inactive	inactive	–	–	–	–	–	–	–	–	–	–
OCC(F)(F)C(F)(F)C(F)(F)C(F)F	inactive	inactive	inactive	inactive	inactive	inactive	inactive	inactive	inactive	inactive	–	–	–	–	–	–	–	–	–	–
O=S(=O)(OCCOC(F)(F)F)C(F)(F)F	inactive	inactive	inactive	inactive	inactive	inactive	inactive	inactive	inactive	inactive	–	–	–	–	–	–	–	–	–	–
CCCCOCCOCCOC(=O)CCCCC(=O)OCCOCCOCCCC	inactive	inactive	inactive	inactive	inactive	inactive	inactive	inactive	inactive	inactive	–	–	–	–	–	–	–	–	–	–
O=C(O)C=C(C(F)(F)F)C(F)(F)F	inactive	inactive	inactive	inactive	inactive	–	inactive	inactive	inactive	inactive	–	12.5 µM (active) and 5.23 µM (active)	–	21.9 µM (active)	–	–	–	–	–	–
C=CC(=O)OCC(F)(F)C(F)(F)C(F)(F)C(F)(F)C(F)(F)C(F)(F)C(F)(F)F	inactive	inactive	inactive	inactive	inactive	inactive	inactive	inactive	inactive	–	–	–	–	17.5 µM (active) and 46.3 µM (active)	–	–	–	–	–	–
C#C[C@]1(O)CC[C@H]2[C@@H]3CCc4cc(OC)ccc4[C@H]3CC[C@@]21C	inactive	inactive	–	inactive	inactive	inactive	–	–	inactive	–	–	–	16 nM (active)	4.67 µM (active)	0.00348 µM (active)	0.016 µM (active)	–	–	–	–
